Measured values taken from PubChem BioAssay AID463173 (ICCB-Longwood Screening Facility, Harvard Medical School, 2010).
The whole screen tested about 52,000 compounds, of which about 4,300 (8.3%) were called active. This is one part of a sample in which actives are shown more often than they occur. Cut-off read from the data, not from the text of the source: active = survival mostly below about 52% (no sharp cut-off); inactive = mostly above about 56%.

Each compound was assayed on DeltatarO mutant (assay: growth inhibition of S. aureus wild type versus tarO mutant, primary screen, teichoic acid synthesis inhibitors, RN4220, OD600 (AID 463173)). Conditions: OD600, 18 h, stronger effect = lower value, screened at 18.75 µg/mL (by protocol).

SMILES	survival
Cc1cc(=O)n2c(C(=O)Nc3ccc(F)c(Cl)c3)c(C(=O)Nc3cccc(C)c3C)sc2n1	65% (inactive)
CCOc1ccc(NC(c2ccc(Cl)cc2)c2nnc(-c3cccc(F)c3)o2)cc1 (stereo not given)	90% (inactive)
CC(=O)Nc1cccc(NC(=O)C2CCCN2C(=O)Nc2ccccc2Cl)c1 (stereo not given)	113% (inactive)
CCCN1C(C(=O)c2ccccc2)=C(OC(=O)COc2ccccc2)c2ccccc2S1(=O)=O	49% (inactive)
c1coc(CNc2ncnc3sc4c(c23)CCCC4)c1	107% (inactive)
CC(=O)N1CCCn2c1nc1ccccc12	92% (inactive)
CCCCOc1ccc(CSCCN=C(N)N)cc1	1% (active)
CCOc1ccc(CNC(=O)C2CCCN(c3nn4cc(-c5ccc(F)cc5)nc4s3)C2)cc1 (stereo not given)	67% (inactive)
Cc1ccc(NC(=O)CN2C(=O)CCn3nc(-c4cccn4C)cc32)c(Cl)c1	115% (inactive)
Cc1ccc(NC(=O)c2nc(S(C)(=O)=O)ncc2N(Cc2ccco2)Cc2ccccc2F)c(C)c1	37% (active)
Cc1cc(Nc2ccccc2O)nc(C)n1	67% (inactive)
COc1cc(OC)c(NC(=O)CCc2c(C)nc3ncnn3c2C)cc1Cl	97% (inactive)
O=C(CSc1nc(-c2cccs2)nc2cc(=O)[nH]n12)Nc1ccccc1F	47% (active)
Cc1ccc(C)c(N2CCN(C(=O)C3CCN(Cc4nc(-c5cccc(Cl)c5)oc4C)CC3)CC2)c1	47% (inactive)
CCOC(=O)c1c(C)[nH]c(C)c1S(=O)(=O)NCC(=O)N1CCN(c2ccccc2F)CC1	76% (inactive)
CC(Nc1ncnc2c1cnn2-c1cccc(Cl)c1)c1ccccc1 (stereo not given)	124% (inactive)
CCOC(=O)c1[nH]c(C)c(CCC(=O)Nc2ccc(C(C)=O)cc2)c1C	72% (inactive)
CCSc1nc2c([nH]c3ccccc32)c(=O)n1-c1ccc(OC)cc1	46% (active)
CCN(CC)c1ccc2cc(C(=O)Nc3ccc(NC(C)=O)cc3)c(=O)oc2c1	94% (inactive)
COc1ccccc1CN1CCN(C(CC(C)C)c2nnnn2Cc2ccc(F)cc2)CC1 (stereo not given)	85% (inactive)
COc1ccc(N2CCN(C(c3ccccc3)c3nnc(-c4ccccc4Cl)o3)CC2)cc1 (stereo not given)	49% (inactive)
CCOc1ccc(Nc2sc(C(=O)c3ccc(F)cc3)c(N)c2S(=O)(=O)c2ccc(C)cc2)cc1	52% (active)
C=Cc1ccc(CN2C(=O)N(c3ccc(CC)cc3)S(=O)(=O)c3ccccc32)cc1	6% (active)
CCOc1ccc(C2CC(=O)Nc3nc(SCc4ccccc4C)[nH]c(=O)c32)cc1OC (stereo not given)	103% (inactive)
O=C(Nc1cccc(F)c1)c1ccc2c(c1)N(Cc1ccccc1)C(=O)c1ccccc1S2(=O)=O	80% (inactive)

SMILES	survival
CCc1c(C)sc(NC(=O)C2c3ccccc3Oc3ccccc32)c1C(=O)OC(C)C	41% (active)
COc1ccc(OC)c(NC(=O)c2nc(SCc3ccc(F)cc3)ncc2Cl)c1	77% (inactive)
COc1ccccc1NC(=O)c1ccc(C)o1	61% (inactive)
Cc1cccc(Oc2ccc3c(c2)Oc2ccccc2NC3=O)c1	73% (inactive)
N=c1n(CCO)c2ccccc2n1Cc1ccccc1F	47% (active)
O=C(Cn1cc(S(=O)(=O)N2CCCC2)c(S(=O)(=O)N2CCCC2)c1)Nc1cccc(F)c1	98% (inactive)
Cc1ccc(C(=O)Nc2ccc(S(=O)(=O)N3CCC(c4nc5ccccc5s4)CC3)cc2)cc1	61% (inactive)
CCc1ccc(-n2c(=O)c3c4c(sc3n(CC(=O)c3ccc(F)cc3)c2=O)CCC4)cc1	81% (inactive)
Cc1ccccc1-c1nc(CS(=O)(=O)CC(=O)N2CCN(c3ccccc3)CC2)c(C)o1	65% (inactive)
CCc1ccc(CNC(=O)c2ccc(Cn3c(=O)c4cccn4c4cccnc43)cc2)cc1	67% (inactive)
CCc1ccc(S(=O)(=O)Nc2ccc(-c3ccc(N4CCCCCC4)nn3)cc2)cc1	95% (inactive)
CCCSc1ncc(Cl)c(C(=O)N(Cc2ccccc2)c2ccc(OC)cc2)n1	45% (active)
FC(F)(F)Oc1ccc2c(c1)NC(c1ccncc1)=NC(c1cccs1)=N2	91% (inactive)
COc1ccc(N2CCN(CCCNC(=O)c3c(C)nn(-c4ccc(F)cc4)c3-n3cccc3)CC2)cc1	71% (inactive)
COc1cccc(N2C(=O)C(CC(=O)Nc3cccc(F)c3)N(C(C)C)C2=O)c1 (stereo not given)	94% (inactive)
CC(=O)Nc1nc(-c2cccs2)nc2c1c(=O)oc1ccccc12	92% (inactive)
COc1ccc(/C=C/C(=O)Nc2sc3c(c2C(N)=O)CCCC3)cc1	58% (inactive)
COc1cccc(C(=O)Nc2cccc(C(=O)OCc3cc(=O)n4c(C)csc4n3)c2)c1	128% (inactive)
Cc1cc(C)cc(NC(=O)c2sc3nc[nH]c(=O)c3c2C)c1	91% (inactive)
Cc1ccnc(NC(c2cccc(O)c2)c2ccc3ccc(C)nc3c2O)c1 (stereo not given)	68% (inactive)
CCCCNC(=O)CSc1nc2cc3c(cc2c(=O)n1CCCC(=O)NCCc1ccc(OC)c(OC)c1)OCO3	109% (inactive)
O=C(O)CSc1nc2ccccc2c(=O)n1-c1ccccc1	78% (inactive)
CCCOc1ccc(-c2cc(C(F)(F)F)c(C#N)c(SCCC(=O)O)n2)cc1	29% (active)
COc1ccc(NS(=O)(=O)c2ccc(-c3cnc(C4CC4)o3)cc2)cc1Cl	124% (inactive)
O=C(c1ccc2c(Cl)c3c(nc2c1)CCCC3)N1CCN(c2cccc(Cl)c2)CC1	65% (inactive)

SMILES	survival
CCOC(=O)/C(C#N)=C\c1ccc(Br)s1	93% (inactive)
O=C(CC1C(=O)N(c2ccc(F)cc2)C(=O)N1Cc1ccc2c(c1)OCO2)Nc1ccc(Cl)cc1 (stereo not given)	43% (active)
Cc1cccc(CNC(=O)c2ccc(Cn3c(=O)c4cccn4c4cccnc43)cc2)c1	48% (active)
COc1ccc(CC(C(=O)O)c2ccccc2)cc1 (stereo not given)	65% (inactive)
Cc1ccccc1CNC(=O)c1ccc(CS(=O)Cc2ccc(Cl)cc2)o1 (stereo not given)	79% (inactive)
COc1cccc(C(=O)NCC(c2ccc(N(C)C)cc2)N2CCc3ccccc32)c1OC (stereo not given)	93% (inactive)
O=C(Nc1ccc2ncccc2c1)c1ccccc1	94% (inactive)
CCOC(=O)c1c(-c2ccc(OC)cc2)oc2ccc(OCc3ccccc3C)cc12	51% (inactive)
Cc1nn(CCC(=O)N2CCN(c3ccccc3)CC2)c(C)c1S(=O)(=O)N1CCCC1	-5% (active)
CC(C)(C)c1ccc(C(=O)N2CCCC(c3nc4c(nnn4Cc4cccc(F)c4)c(=O)[nH]3)C2)cc1 (stereo not given)	7% (active)
COCCn1ccc2c(OCC(=O)NCc3ccc(F)cc3)cccc2c1=O	92% (inactive)
O=C(c1ccccc1)c1ccccc1NC(=O)c1ccccc1C(=O)O	67% (inactive)
Cc1ccc(C(=O)Nc2cccc(C(=O)OCc3cc(=O)n4nc(C5CC5)sc4n3)c2)cc1	81% (inactive)
CC(=O)c1cc2c(cc1N/C(=N/S(=O)(=O)c1ccc(C)cc1)c1ccc(Cl)cc1)OCO2	37% (active)
COC(=O)c1cc2sc(Cl)cc2n1Cc1nc(-c2ccccc2C)oc1C	78% (inactive)
Cc1ccc(NS(=O)(=O)c2cc(Br)cc3c2N(C(=O)C2CC2)CC3)cc1C	95% (inactive)
CCn1c(C)c(C)c2cc(C(=O)NCc3ccc(F)cc3)ccc21	90% (inactive)
O=C1N(c2ccccc2)C(=O)N(c2ccccc2)C2c3ccccc3C=CN12 (stereo not given)	100% (inactive)
Cc1ccc(NC(=O)CCc2nc3cccnc3n2-c2ccccc2)cc1Cl	64% (inactive)
CC(C)CNS(=O)(=O)c1ccc(S(=O)(=O)N2CCCC(C(=O)NC3CCCCC3)C2)cc1 (stereo not given)	75% (inactive)
CCc1cccc(C)c1NC(=O)Cn1nc(C)n2cccc2c1=O	92% (inactive)
COCCNC(=O)c1ccc(-c2nc(CS(=O)(=O)c3ccccc3)c(C)o2)cc1	119% (inactive)
CCCC(CCC)C(=O)Nc1nnc2n1CCS2	82% (inactive)
Cc1ccc(CN2CCC(CNc3ncnc4onc(-c5ccc(F)cc5)c34)CC2)cc1	-2% (active)
CN(C)c1ccc(CNC(=O)CN2C(=O)CSc3ccc(S(=O)(=O)N4CCCC4)cc32)cc1	80% (inactive)

SMILES	survival
Cc1ccc(S(=O)(=O)N(Cc2nc(-c3cccc(C)c3)no2)C2CCCCC2)cc1	46% (active)
CC(C)c1ccc(OCC(O)CN2CCN(c3ccc(F)cc3)CC2)cc1 (stereo not given)	56% (inactive)
COc1ccc(CNc2nc(-c3ccc(OC)cc3)cc(C(F)(F)F)n2)cc1	-2% (active)
Cc1ccc(S(=O)(=O)c2nc(S(=O)(=O)c3ccc(C)cc3)c(NCCCOC(C)C)s2)cc1	75% (inactive)
Cn1c(NN)nc2c(c1=O)C1(CCCC1)Cc1ccccc1-2	59% (inactive)
Cc1c(-c2ccccc2)n(-c2ccccc2O)c2nc3c(c(=O)n(C)c(=O)n3C)n12	94% (inactive)
Cn1c(Nc2ccc(Cl)cc2)cc(=O)n(C)c1=O	93% (inactive)
CC(=O)OC1CC(C)N(C(=O)c2ccccc2)c2ccc(C)cc21 (stereo not given)	67% (inactive)
COc1cccc(-c2nnc(SCC(=O)N3CCCCC3)o2)c1	98% (inactive)
CCc1ccc(-c2nn(CC(=O)NC3CCCCC3)c3c2cnc2ccc(C)cc23)cc1	69% (inactive)
NC(=O)NC(=O)c1nc2nonc2[nH]c1=O	91% (inactive)
CCc1ccc(NC(=O)C2CCC(CNS(=O)(=O)c3cccs3)CC2)cc1 (stereo not given)	94% (inactive)
Cc1ccc2oc(C(=O)Nc3ccc(S(=O)(=O)N(C)Cc4ccccc4)cc3)cc(=O)c2c1	50% (inactive)
CCc1ccc(C2C(C(=O)Nc3ccccc3OC)=C(C)Nc3c(C(=O)Nc4ccc(C)cc4)cnn32)cc1 (stereo not given)	68% (inactive)
CCCC12CCC(C(=O)O)(CC1)CC2	83% (inactive)
CCc1ccccc1Nc1ncnc2c1nc1n2CCCC1	94% (inactive)
CCc1ccc2occ(CC(=O)Nc3c(C(=O)Nc4ccc(OC)cc4)oc4ccccc34)c2c1	84% (inactive)
COC(=O)c1ccccc1NC(=O)CN1C(=O)COc2ccc(Cl)cc21	38% (active)
Cc1nn2c(C)c(C(=O)NCc3cccc(Br)c3)cnc2c1-c1ccccc1	66% (inactive)
CC(C)C12CN3CC(C(C)C)(CN(C1)C3c1ccc(Cl)cc1)C2=O (stereo not given)	39% (active)
COc1ccc(NC(=O)c2cc(C)nc3c2c(C)nn3-c2ccc(C)cc2)cc1OC	94% (inactive)
CC(C)C(=O)Nc1nnc(SCc2cc(=O)n3ccccc3n2)s1	86% (inactive)
CCc1ccc(C2Sc3ccccc3NC3=C2C(=O)c2ccccc23)cc1 (stereo not given)	104% (inactive)
Cc1ccc(C(=O)Nc2sc3c(c2C(=O)NCc2ccco2)CCC(C(C)(C)C)C3)cc1 (stereo not given)	64% (inactive)
COc1ccc(OC)c(C2CC(=O)Nc3c2c(=O)n(C)c2ncnn32)c1 (stereo not given)	166% (inactive)
